Experimental data: ChEMBL document CHEMBL2218924, “A broad activity screen in support of a chemogenomic map for kinase signalling research and drug discovery” (Biochem J, 2013)

What was measured:
[1] = target: T1, Serine/threonine-protein kinase BRSK1 (Homo sapiens) (UniProt Q8TDC3); conditions: at 1 µM
T1 sequence (whole entry): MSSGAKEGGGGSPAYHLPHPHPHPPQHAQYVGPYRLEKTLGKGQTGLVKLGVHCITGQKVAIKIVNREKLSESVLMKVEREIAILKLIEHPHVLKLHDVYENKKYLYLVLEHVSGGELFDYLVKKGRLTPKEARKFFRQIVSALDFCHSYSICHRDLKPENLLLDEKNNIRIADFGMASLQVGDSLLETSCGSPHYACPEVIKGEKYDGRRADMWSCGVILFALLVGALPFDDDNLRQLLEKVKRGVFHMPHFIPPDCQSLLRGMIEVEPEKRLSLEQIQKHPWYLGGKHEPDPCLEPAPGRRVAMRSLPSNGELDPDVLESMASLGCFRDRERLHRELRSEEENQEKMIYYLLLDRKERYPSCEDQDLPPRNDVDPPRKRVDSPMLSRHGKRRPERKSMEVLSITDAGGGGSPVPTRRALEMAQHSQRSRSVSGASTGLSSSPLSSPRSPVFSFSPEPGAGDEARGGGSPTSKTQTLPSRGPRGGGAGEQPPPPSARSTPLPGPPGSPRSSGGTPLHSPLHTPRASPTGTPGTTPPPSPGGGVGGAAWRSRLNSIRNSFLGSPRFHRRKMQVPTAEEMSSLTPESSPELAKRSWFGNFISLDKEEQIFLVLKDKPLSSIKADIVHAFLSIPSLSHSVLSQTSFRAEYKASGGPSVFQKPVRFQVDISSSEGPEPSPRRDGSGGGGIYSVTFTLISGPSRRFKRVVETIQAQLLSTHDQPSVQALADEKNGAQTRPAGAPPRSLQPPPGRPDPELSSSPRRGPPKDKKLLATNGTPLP

[2] = target: T1, Serine/threonine-protein kinase BRSK1 (Homo sapiens); conditions: at 10 µM
[3] = target: T2, Serine/threonine-protein kinase BRSK2 (Homo sapiens) (UniProt Q8IWQ3); conditions: at 1 µM
T2 sequence (whole entry): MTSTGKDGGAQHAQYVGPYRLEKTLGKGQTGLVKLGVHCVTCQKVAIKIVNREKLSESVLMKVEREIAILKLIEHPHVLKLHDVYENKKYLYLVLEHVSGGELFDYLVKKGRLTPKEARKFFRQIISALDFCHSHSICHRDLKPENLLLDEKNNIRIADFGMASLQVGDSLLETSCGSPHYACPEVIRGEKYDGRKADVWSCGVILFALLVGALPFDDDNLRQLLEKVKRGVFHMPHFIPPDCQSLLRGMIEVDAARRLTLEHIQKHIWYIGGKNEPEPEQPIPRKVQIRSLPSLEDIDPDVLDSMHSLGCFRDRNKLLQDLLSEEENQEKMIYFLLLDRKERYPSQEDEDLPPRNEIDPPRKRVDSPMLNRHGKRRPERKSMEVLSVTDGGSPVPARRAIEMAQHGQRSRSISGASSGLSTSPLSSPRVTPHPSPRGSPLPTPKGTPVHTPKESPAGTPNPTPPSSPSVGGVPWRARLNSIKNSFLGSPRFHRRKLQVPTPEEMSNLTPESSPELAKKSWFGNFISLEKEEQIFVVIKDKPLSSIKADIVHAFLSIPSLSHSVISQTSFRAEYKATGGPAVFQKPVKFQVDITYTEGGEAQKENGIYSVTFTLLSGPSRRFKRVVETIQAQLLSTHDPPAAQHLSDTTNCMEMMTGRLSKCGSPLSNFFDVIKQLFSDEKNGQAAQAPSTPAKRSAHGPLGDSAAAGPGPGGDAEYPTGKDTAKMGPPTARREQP

[4] = target: T2, Serine/threonine-protein kinase BRSK2 (Homo sapiens); conditions: at 10 µM
[5] = target: T3, Cyclin-dependent kinase 1/cyclin B1 (Homo sapiens) (UniProt P06493+P14635); conditions: at 1 µM
T3 sequence (P06493 whole entry, looked up): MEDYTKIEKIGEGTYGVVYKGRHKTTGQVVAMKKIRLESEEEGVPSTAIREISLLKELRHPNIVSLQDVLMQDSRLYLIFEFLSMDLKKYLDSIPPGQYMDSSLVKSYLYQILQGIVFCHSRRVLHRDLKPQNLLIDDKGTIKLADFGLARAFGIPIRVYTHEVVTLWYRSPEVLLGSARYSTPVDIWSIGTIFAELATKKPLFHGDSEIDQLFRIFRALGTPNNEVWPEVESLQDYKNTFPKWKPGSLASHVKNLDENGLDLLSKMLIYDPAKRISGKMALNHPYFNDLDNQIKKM
T3 sequence (P14635 whole entry, looked up): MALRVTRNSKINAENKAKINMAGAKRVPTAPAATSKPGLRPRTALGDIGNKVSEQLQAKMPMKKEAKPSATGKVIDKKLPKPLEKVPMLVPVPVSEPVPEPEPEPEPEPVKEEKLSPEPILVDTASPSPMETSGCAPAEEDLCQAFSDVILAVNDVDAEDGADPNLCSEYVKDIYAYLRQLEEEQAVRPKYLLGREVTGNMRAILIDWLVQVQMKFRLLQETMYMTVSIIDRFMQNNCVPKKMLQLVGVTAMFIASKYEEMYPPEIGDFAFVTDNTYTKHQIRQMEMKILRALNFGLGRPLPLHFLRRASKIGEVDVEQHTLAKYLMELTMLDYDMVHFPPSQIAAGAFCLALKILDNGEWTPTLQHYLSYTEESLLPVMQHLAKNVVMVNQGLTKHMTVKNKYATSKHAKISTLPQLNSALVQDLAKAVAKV

[6] = target: T3, Cyclin-dependent kinase 1/cyclin B1 (Homo sapiens); conditions: at 10 µM
[7] = target: T4, Cyclin-dependent kinase 2/cyclin A (Homo sapiens) (UniProt P24941+P20248+P78396); conditions: at 1 µM
[8] = target: T4, Cyclin-dependent kinase 2/cyclin A (Homo sapiens); conditions: at 10 µM
[9] = target: T5, Cyclin-dependent kinase 2/cyclin E (Homo sapiens) (UniProt P24864+P24941+O96020); conditions: at 1 µM
[10] = target: T5, Cyclin-dependent kinase 2/cyclin E (Homo sapiens); conditions: at 10 µM

| Structure (SMILES) | residual activity [1] [%] | residual activity [2] [%] | residual activity [3] [%] | residual activity [4] [%] | residual activity [5] [%] | residual activity [6] [%] | residual activity [7] [%] | residual activity [8] [%] | residual activity [9] [%] | residual activity [10] [%] |
| --- | --- | --- | --- | --- | --- | --- | --- | --- | --- | --- |
| CO[C@H]1[C@@H](OC)C[C@H](C)[C@@H](OC)C2=CC(=O)C=C(NC(=O)/C(C)=C/C=C/[C@H](OC)[C@@H](OC(N)=O)/C(C)=C/[C@@H]1C)C2=O | 76 | 75 | 92 | 106 | 111 | 110 | 138 | 83 | 104 | 91 |
| O=C1NC(=O)c2c1c1c3ccccc3[nH]c1c1[nH]c3cc(Br)ccc3c21 | 82 | 55 | 69 | 32 | 92 | 74 | 84 | 82 | 63 | 67 |
| Cc1nc2cc3nc(-c4cccs4)cnc3cc2n1C | 68 | 75 | 102 | 105 | 109 | 79 | 144 | 91 | 115 | 104 |
| O=C1c2ccccc2-[n+]2ccc3c([nH]c4ccccc43)c21 | 75 | 74 | 112 | 89 | 112 | 107 | 84 | 77 | 92 | 97 |
| CCC(=O)Nc1ccc2ncnc(Nc3cccc(Br)c3)c2c1 | 55 | 17 | 97 | 63 | 114 | 107 | 135 | 101 | 106 | 104 |
| Cn1cnc2cc3c(Nc4cccc(Br)c4)ncnc3cc21 | 58 | 13 | 91 | 62 | 103 | 94 | 132 | 87 | 110 | 102 |
| O=Nc1c(-c2c(O)[nH]c3ccccc23)[nH]c2ccccc12 | 13 | 12 | 10 | 5 | 35 | 19 | 19 | 5 | 6 | -1 |
| CO[C@@H]1[C@H](N(C)C(=O)c2ccccc2)C[C@H]2O[C@]1(C)n1c3ccccc3c3c4c(c5c6ccccc6n2c5c31)C(=O)NC4 | 3 | 3 | 4 | 3 | 82 | 80 | 80 | 39 | 70 | 60 |
| Ic1cccc(CSc2nnc(-c3ccncc3)o2)c1 | 84 | 87 | 113 | 97 | 18 | 14 | 85 | 68 | 41 | 32 |
| O=C1Nc2ccccc2/C1=C1/Nc2ccccc2/C1=N\OCCC(O)CO (stereo not given) | 26 | 39 | 33 | 4 | 25 | 6 | 12 | 11 | 9 | 4 |
| COc1cccc(-c2cc(=O)c3ccccc3o2)c1N | 101 | 103 | 123 | 98 | 99 | 99 | 93 | 10 | 96 | 85 |
| CC[n+]1c(/C=C/N(C)c2ccccc2)n(-c2ccccc2)c2ccc(-c3nc4ccccc4s3)cc21 | 59 | 68 | 111 | 129 | 111 | 91 | 146 | 85 | 101 | 89 |
| COc1ccc(CNc2nc(N(CCO)CCO)nc3c2ncn3C(C)C)cc1 | 91 | 92 | 114 | 99 | 81 | 26 | 24 | 3 | 18 | 0 |
| O=C1NC(=O)c2cc(Nc3ccc(F)cc3)c(Nc3ccc(F)cc3)cc21 | 48 | 56 | 107 | 92 | 111 | 90 | 129 | 79 | 98 | 69 |
| COc1cc2ncnc(N3CCN(C(=O)Nc4ccc(Oc5ccccc5)cc4)CC3)c2cc1OC | 79 | 91 | 113 | 126 | 119 | 109 | 117 | 92 | 98 | 96 |
| Nc1n[nH]c2nnc(-c3c(-c4ccccc4)nn4ccccc34)cc12 | 92 | 70 | 103 | 96 | 107 | 99 | 92 | 90 | 93 | 96 |
| O=C1NC(=O)/C(=C/c2ccc3c(c2)OC(F)(F)O3)S1 | 86 | 71 | 76 | 62 | 101 | 104 | 140 | 96 | 102 | 113 |
| CCOc1cc2ncnc(Nc3cccc(Br)c3)c2cc1OCC | 12 | 15 | 95 | 60 | 93 | 89 | 136 | 89 | 92 | 79 |
